Settings in all cases: mRNA level, 48 h; actives raise or lower the signal
Read-out in assay [1]: solute carrier (SLCO1B1), SLCO1B1 (gene 10599)
Put plainly: LTEA_HepaRG_SLCO1B1: Life Technologies and Expression Analysis (LTEA) Assay for solute carrier (SLCO1B1) using HepaRG (AID 2283530). The essentials: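 SLCO1B1 transcript read by qRT-PCR (Fluidigm arrays), normalized to three housekeeping genes, after 48 h chemical exposure of HepaRG cells; bidirectional concentration-response fitting versus 0.5% DMSO baseline. Eight-point half-log series, maximum 100 uM.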

Read-out in assay [2]: sulfotransferase 2A1 (SULT2A1), SULT2A1 (gene 6822)
Put plainly: LTEA_HepaRG_SULT2A1: Life Technologies and Expression Analysis (LTEA) Assay for sulfotransferase 2A1 (SULT2A1) using HepaRG (AID 2283531). The essentials: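 HepaRG, 48 h chemical exposure, 8-pt half-log curve from 100 uM in 0.5% DMSO, duplicates. Readout: TaqMan qRT-PCR of SULT2A1 mRNA, housekeeping-normalized. Bidirectional fit vs DMSO baseline.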

Read-out in assay [3]: Transforming Growth Factor (TGFA), TGFA (gene 7039)
Put plainly: LTEA_HepaRG_TGFA: Life Technologies and Expression Analysis (LTEA) Assay for Transforming Growth Factor (TGFA) using HepaRG (AID 2283532). The essentials:
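Differentiated HepaRG cells exposed 48 hours in serum-free induction medium, 0.5% DMSO vehicle, 8-point half-log series from 100 uM, in duplicate. TGFA mRNA by TaqMan qRT-PCR, normalised to ACTB, GAPDH, POLR2A; bidirectional fit versus DMSO.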

Read-out in assay [4]: Transforming Growth Factor (TGFB1), TGFB1 (gene 7040)
Put plainly: LTEA_HepaRG_TGFB1: Life Technologies and Expression Analysis (LTEA) Assay for Transforming Growth Factor (TGFB1) Transporter using HepaRG (AID 2283533). The essentials: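 qRT-PCR readout of TGFB1 transcript in HepaRG lysates, normalized to three housekeeping genes; gain or loss of signal fitted relative to 0.5% DMSO vehicle. Exposure: 48 h, 8-point curve from 100 uM, duplicate wells.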

Read-out in assay [5]: TIMP1, TIMP1 (gene 7076)
Put plainly: LTEA_HepaRG_TIMP1: Life Technologies and Expression Analysis (LTEA) Assay for TIMP1 using HepaRG (AID 2283534).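 Further: TaqMan qRT-PCR signal normalized to ACTB GAPDH and POLR2A housekeeping genes.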 The essentials: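 HepaRG, 48 h exposure, 8-pt half-log series from 100 uM in 0.5% DMSO, duplicates; TIMP1 transcript by Fluidigm qRT-PCR, housekeeping-normalized; bidirectional curve fit vs DMSO baseline.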

Read-out in assay [6]: Tumor necrosis factor receptor 1 (TNFRSF1A), TNFRSF1A (gene 7132)
Briefly: LTEA_HepaRG_TNFRSF1A: Life Technologies and Expression Analysis (LTEA) Assay for Tumor necrosis factor receptor 1 (TNFRSF1A) using HepaRG (AID 2283535). The essentials: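 HepaRG, 48 h plating then 48 h chemical exposure, serum-free induction media; 8-pt CRC from 100 uM, half-log, 0.5% DMSO vehicle, duplicates. Readout: TaqMan qRT-PCR (Fluidigm), housekeeping-gene normalized; bidirectional fit vs DMSO.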

Read-out in assay [7]: Thyroid Hormone Responsive (THRSP), THRSP (gene 7069)
Put plainly: LTEA_HepaRG_THRSP: Life Technologies and Expression Analysis (LTEA) Assay for Thyroid Hormone Responsive (THRSP) using HepaRG (AID 2283536). The essentials: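 Differentiated HepaRG cells treated 48 h in serum-free induction medium with 8 half-log concentrations up to 100 uM (0.5% DMSO), duplicates. THRSP mRNA by TaqMan qRT-PCR normalised to ACTB, GAPDH, POLR2A; bidirectional fit versus DMSO.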

Read-out in assay [8]: UDP glucuronosyltransferase (UGT1A1), UGT1A1 (gene 54658)
Briefly: LTEA_HepaRG_UGT1A1: Life Technologies and Expression Analysis (LTEA) Assay for UDP glucuronosyltransferase (UGT1A1) using HepaRG (AID 2283538). The essentials:
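HepaRG cells, 0.5% DMSO vehicle, 48 h exposure in serum-free induction medium to 8-point half-log series topping at 100 uM, in duplicate. UGT1A1 mRNA by Fluidigm qRT-PCR, normalized to ACTB/GAPDH/POLR2A; bidirectional fit versus DMSO.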

Read-out in assay [9]: UDP glucuronosyltransferase (UGT1A6), UGT1A6 (gene 54578)
Briefly: LTEA_HepaRG_UGT1A6: Life Technologies and Expression Analysis (LTEA) Assay for UDP glucuronosyltransferase (UGT1A6) using HepaRG (AID 2283539). The essentials:
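qRT-PCR readout of UGT1A6 mRNA (normalized to ACTB/GAPDH/POLR2A) in differentiated HepaRG cells after 48 h chemical exposure; 8 concentrations, top 100 uM, half-log steps, 0.5% DMSO. Bidirectional curve fit relative to DMSO baseline.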

Read-out in assay [10]: Cellular tumor antigen p53 (Homo sapiens) (UniProt P04637)
Put plainly: LTEA_HepaRG_TP53: Life Technologies and Expression Analysis (LTEA) Assay for Tumor Protein P53 (TP53) using HepaRG (AID 2283537). The essentials:
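TP53 transcript measured by qRT-PCR, normalized to three housekeeping genes, after 48 h treatment of human HepaRG cultures with chemicals from 100 uM downward in half-log steps (0.5% DMSO vehicle, serum-free induction medium). Up- or down-regulation fitted against DMSO.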

This is an account of results in PubChem BioAssay (EPA / NIEHS).

Activity calls are given as the source filed them. How the source made its calls: active means hit-call score of the fitted dose curve at least 0.9, where 1 is the maximum; inactive means score below 0.9.

Sequence of Cellular tumor antigen p53 (Homo sapiens) (P04637 whole entry, looked up): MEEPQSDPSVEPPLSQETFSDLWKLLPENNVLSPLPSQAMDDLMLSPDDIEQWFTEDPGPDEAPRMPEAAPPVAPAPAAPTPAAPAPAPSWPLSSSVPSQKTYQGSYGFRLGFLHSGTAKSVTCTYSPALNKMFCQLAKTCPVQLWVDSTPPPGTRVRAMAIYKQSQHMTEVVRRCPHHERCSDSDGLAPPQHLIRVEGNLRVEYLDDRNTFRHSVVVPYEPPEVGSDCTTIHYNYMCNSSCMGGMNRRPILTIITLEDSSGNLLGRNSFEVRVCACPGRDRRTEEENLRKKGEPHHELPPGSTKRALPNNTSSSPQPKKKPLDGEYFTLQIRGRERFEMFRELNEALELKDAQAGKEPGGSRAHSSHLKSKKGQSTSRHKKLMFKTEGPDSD

In general, AC50 refers to the concentration giving half of the maximal activity seen. With `CCNC(=O)NC(=O)C(C#N)=NOC`, the outcome in assay [1], in assay [2], in assay [3], in assay [4], in [5] and in assay [7] was inactive. The compound was called inactive in assay [8]. Moreover, the AC50 is 0.27 µM (active) in [6] and 0.306 µM (active) in assay [9].

As for `CC(C)C1(C)N=C(c2ncccc2C(=O)O)NC1=O` (configuration not stated), the result in assay [1], in [2], in assay [3], in assay [4], in [5] and in [6] was inactive. Further, the compound was classed as inactive in assay [7], in assay [10], in [8] and in [9].

Turning to `COC(=O)NC(=S)Nc1ccccc1NC(=S)NC(=O)OC`, the result in assay [1], in [2], in assay [3], in [4], in assay [5] and in assay [6] was inactive. The compound was classed as inactive in [7], in [10] and in [9]. Moreover, the AC50 in assay [8] was 14.3 µM (active).

On to `CCOC(=O)C(C)OC(=O)c1cc(Oc2ccc(C(F)(F)F)cc2Cl)ccc1[N+](=O)[O-]` (configuration not stated), for which the result in [1], in [2], in assay [3], in [4], in assay [5] and in assay [6] was inactive. Moreover, the result in assay [10] and in [9] was inactive. The AC50 was 28.4 µM (active) in assay [7] and 8.94 µM (active) in [8].

Turning to `Clc1cccc(C(Cl)(Cl)Cl)n1`, the result in assay [2], in [3], in assay [4], in assay [5], in assay [6] and in [7] was inactive. Moreover, the call in [10] and in [9] was inactive. Also, in assay [8], the AC50 is 50 µM (active).

With `CC(C)Oc1cccc(NC(=O)c2ccccc2C(F)(F)F)c1`, the result in assay [2], in assay [3], in assay [4], in [5], in [6] and in [7] was inactive. Further, the outcome in [10] and in assay [9] was inactive. The AC50 in assay [8] is 29.4 µM (active).

As for `COc1cc(OC)nc(NC(=O)NS(=O)(=O)c2ncccc2OCC(F)(F)F)n1`, the outcome in assay [2], in assay [3], in [4], in [5], in assay [6] and in assay [7] was inactive. Further, the call in assay [10], in assay [8] and in assay [9] was inactive.

For the compound `CN=C=S`, the result in assay [2], in assay [3], in [4], in [5], in [6] and in assay [7] was inactive. Also, the call in [10], in assay [8] and in [9] was inactive.

Take `COP(=O)(OC)O/C(C)=C/C(=O)N(C)C`: the compound was called inactive in [2], in assay [3], in assay [4], in [5], in assay [6] and in [7]. Moreover, the result in assay [10], in assay [8] and in [9] was inactive.

Regarding `N#CN=C1SCCN1Cc1ccc(Cl)nc1`, the call in assay [2], in assay [3], in assay [4], in assay [5], in assay [6] and in assay [7] was inactive. The outcome in assay [10], in assay [8] and in assay [9] was inactive.

As to `Nc1cnn(-c2ccccc2)c(=O)c1Cl`, the compound was called inactive in assay [2], in assay [3], in assay [4], in assay [5], in assay [6] and in assay [7]. Further, the compound was called inactive in assay [10] and in assay [9]. In addition, the AC50 in assay [8] is 50 µM (active).
